From PubChem BioAssay
ELG1 genotoxic: genotoxicity induction in ELG1-luciferase HEK293T cells | HEK293T ELG1-luciferase reporter, luminescence, 16 h | Potency, µM (doses to about 46 µM), hits mostly activators | 330,000 compounds, 1.3% hits; further: nearly all actives have a fitted effect of over 60% in size
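After overnight (16 hr) compound treatment at 37 °C, ELG1-luciferase HEK293T cells were lysed with ONE-Glo; luminescence quantified 30 min later at room temperature.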
SMN2 splice up: SMN2 splice variant enhancement. HEK293 SMN2-luciferase splicing reporter, luminescence, 30-36 h. Potency, µM (highest dose often 46.1 µM), most hits filed as activators. 210,000 compounds, 2.8% hits. AID 1458; further: nearly all actives have a fitted effect of over 55% in size
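qHTS luciferase splicing reporter: luminescence rises when SMN2 exon 7 is included in transfected HEK293 cells. Compound exposure lasted 30-36 h at 37C, with 4.5 mM final sodium butyrate as control, followed by a ONE-Glo read.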
NPC1 prom act: activates the NPC1 promoter. Huh7 NPC1 promoter luciferase reporter, 24 h. Potency, µM (titrated, usually from 9.22 µM), hits mostly activators. 320,000 compounds, 2.4% hits. AID 485313; further: nearly all actives have a fitted effect of over 60% in size
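Quantitative HTS used a cell-based reporter: Huh7 cells stably bearing the NPC1 promoter upstream of luciferase were treated with compounds for 24 h, and promoter activation was read as luminescence.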
ELG1 repair inh: blocks ELG1-dependent DNA repair in HEK293T cells. HEK293T ELG1-luciferase reporter, luminescence, 16 h; DNA damage induced by 5-fluorouridine. Potency, µM (doses to about 46.1 µM), most hits filed as inhibitors. 330,000 compounds, 2.3% hits; further: nearly all actives have a fitted effect of over 55% in size
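Overnight (16 hr) co-exposure of 2,000 cells/well to 5-fluorouridine and compound at 37 °C preceded detection. Luciferase was quantified via ONE-Glo luminescence; loss of signal denotes inhibition.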
FLuc modulator: inhibits or activates purified firefly luciferase, miR-21 counter-screen | AID 588342 | Potency, µM (doses to about 57.5 µM), most hits filed as inhibitors | purified FLuc, Km substrates, luminescence inhibition | P08659 | 360,000 compounds, 6.9% hits; further: nearly all actives have a fitted effect of over 55% in size
Target sequence (P08659 whole entry, looked up): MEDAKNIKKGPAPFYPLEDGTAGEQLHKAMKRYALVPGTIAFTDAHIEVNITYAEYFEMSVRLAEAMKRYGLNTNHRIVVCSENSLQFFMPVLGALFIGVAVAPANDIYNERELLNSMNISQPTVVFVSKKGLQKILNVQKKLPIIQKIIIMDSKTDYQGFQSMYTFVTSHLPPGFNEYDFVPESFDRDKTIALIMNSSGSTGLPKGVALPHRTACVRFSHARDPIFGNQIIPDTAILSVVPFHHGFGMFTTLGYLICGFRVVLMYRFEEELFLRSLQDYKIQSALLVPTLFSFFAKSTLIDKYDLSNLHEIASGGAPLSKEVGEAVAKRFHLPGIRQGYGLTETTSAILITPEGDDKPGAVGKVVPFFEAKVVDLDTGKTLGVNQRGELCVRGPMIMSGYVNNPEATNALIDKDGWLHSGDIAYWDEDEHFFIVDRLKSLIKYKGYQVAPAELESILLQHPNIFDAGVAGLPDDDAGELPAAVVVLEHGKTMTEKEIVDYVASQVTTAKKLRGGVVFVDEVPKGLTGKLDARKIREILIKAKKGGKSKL
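Purified P. pyralis luciferase, 10 nM final, with Km-level 10 uM D-luciferin and 10 uM ATP in 50 mM Tris acetate pH 7.5, 10 mM Mg acetate, 0.01% Tween-20, 0.05% BSA; 6-point qHTS titration about 60 µM downward; luminescence read.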
Rab9 prom act: activates the Rab9 promoter | Huh7 Rab9 promoter-luciferase reporter, luminescence, 24 h | Potency, µM (series often up to 9.22 µM), usual class: activators | 320,000 compounds, 2.8% hits; further: nearly all actives have a fitted effect of over 60% in size
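Measured in stably transfected Huh7 cells bearing a Rab9 promoter–luciferase construct: 24 h compound treatment at 37 °C, followed by luminescence detection.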
Hits are given with their value; i = inactive; ? = inconclusive; nt = no result given; [ ] = dose if it differs, or a comment. The list is not random: actives were taken first. Their share in the collection is about 9.2%. The call rests on the fitted dose curve; in most records, active means well fitted curve in the direction sought with a large enough effect; inconclusive means small, poorly fitted or top-dose-only effect, or another doubt; inactive means no such curve, though single readings can be large; an effect the other way counts as inactive or inconclusive.

SMILES	ELG1 genotoxic	SMN2 splice up	NPC1 prom act	ELG1 repair inh	FLuc modulator	Rab9 prom act
Cc1cccc(OC(=O)c2cc(-c3ccc(Cl)cc3)on2)c1C	nt	nt	nt	nt	i	nt
CCc1ccc(/C=C/C(=O)c2ccc(S(=O)(=O)N(C)C)cc2)cc1	i	i	i	i	i	i
Cc1ccc(S(=O)(=O)CC(=O)Nc2ncc([N+](=O)[O-])s2)cc1	i	nt	i	i	i	i
Cc1ccc(-c2nn(-c3ccccc3)cc2CN(Cc2ccccc2)C(=O)c2ccco2)o1	i	i	i	18µM	i	i
O=C(Nc1ccccc1C(F)(F)F)c1ccc2oc(=O)c(S(=O)(=O)c3ccc(F)cc3)cc2c1	nt	i	nt	nt	i	nt
O=C(CCCN1C(=O)c2cccc3cccc(c23)C1=O)Nc1ccon1	i	nt	i	i	i	i
Cc1ccc(/C=C/C2=C[C@]3(C)C[C@]2(C)[C@H](c2ccc(C)cc2)CC3=O)cc1	nt	i	nt	nt	nt	nt
COc1ccc(NC(=O)CCSc2ccc(C)cc2)cc1	i	i	i	i	i	i
CCOC(=O)c1nccnc1C(=O)Nc1ccc(C(F)(F)F)cc1	i	i	i	i	i	i
CCNC(=O)COc1ccc(-c2ccccc2)cc1	?	?	?	?	19µM	?
Clc1ccc(CSc2nc3ncccc3[nH]2)cc1	nt	13µM	nt	nt	6µM	nt
Cc1occc1C(=O)N/N=C/C=C/c1ccc(N(C)C)cc1	?	nt	4.47µM	?	23.9µM	2.51µM
c1ccc(CN2CCOCC2)cc1	i	i	i	i	i	i
O=c1c2ccccc2oc2ccc(NCCCn3ccnc3)cc12	?	nt	1.4µM	?	1.7µM	1.1µM
CCCC(=O)Nc1nc(CC(=O)OCC)cs1	i	i	i	i	i	i
COc1cccc(-c2nn3c(-c4cccc(C)c4)nnc3s2)c1	i	i	i	?	19µM	i
CC(=O)OCC(=O)Nc1ccc(SC(F)F)cc1	i	i	i	i	?	i
c1ccc(-c2nccc(-c3ccc4c(c3)OCO4)n2)cc1	?	?	?	?	19µM	?
O=C(CNC(=O)c1ccc(Cl)cc1Cl)OCC(=O)c1ccc2c(c1)OCCO2	i	i	i	?	17µM	i
CCS(=O)(=O)N1Cc2ccccc2CC1C(=O)N(C)CC(=O)Nc1cccc(F)c1 (stereo not given)	i	nt	i	?	?	i
CC(C)C(C(=O)N1CCN(C(=O)OC(C)(C)C)CC1)n1cc(-c2cn([C@@H](C)C(=O)N3CCN(C(=O)OC(C)(C)C)CC3)nn2)nn1 (stereo not given in full)	i	nt	i	i	i	i
O=C(CSc1nnc(NC(=O)c2ccco2)s1)NC1CCCCC1	i	i	i	i	19µM	i
CCOC(=O)C1CCCN(S(=O)(=O)c2ccc3[nH]c(=O)ccc3c2)C1 (stereo not given)	nt	nt	nt	nt	i	nt
O=C(c1csc(Nc2ccccc2Cl)n1)N1CCCC1	i	13µM	?	?	?	?
CCC(=O)Oc1ccc(-c2cnc3ccccc3n2)cc1	?	?	?	?	0.301µM	?
SMILES	ELG1 genotoxic	SMN2 splice up	NPC1 prom act	ELG1 repair inh	FLuc modulator	Rab9 prom act
COc1ccc(OC)c(CC(=O)Nc2ccc3c(c2)CCC3)c1	i	nt	i	i	i	i
CCCCc1nnc(NC(=O)C=C(C)C)s1	i	i	i	i	i	i
Cc1ccc(CNc2ccc(N3CCOCC3)cc2)cc1	?	nt	3.98µM	?	8.49µM	2.82µM
Cc1ccc(NC(=O)C2CC3CCC2C3)c(Br)c1 (stereo not given)	?	nt	4µM	?	17µM	?
CNC(=O)C(=O)NCCCN1CCOCC1	i	i	i	i	i	i
COc1ccc(OC)c(/C=C/C(=O)OCC(=O)c2c(N)n(C)c(=O)n(C)c2=O)c1	i	i	i	i	i	i
CCN(CC)c1ccc(/C=N/Nc2nn[nH]n2)cc1	i	nt	i	?	17µM	i
COc1cc2c(cc1OC)[C@@H](NC(=O)CCC1CCCCC1)[C@H](O)C2	i	nt	nt	i	nt	nt
CCCC(NC(=O)CCc1c(C)c2cc3c(-c4ccccc4)coc3cc2oc1=O)C(=O)O (stereo not given)	i	nt	i	i	?	i
C=CCNC(=O)c1c(Br)cnn1-c1ccc(C)cc1	?	nt	2.51µM	?	19µM	2.51µM
O=C1c2ccccc2C(=O)N1/N=C/c1ccc(O)c(O)c1O	i	nt	i	i	17µM	i
CCOc1ccc(NC(=O)C(C)Oc2ccccc2C(=O)Nc2cccc(Cl)c2Cl)cc1 (stereo not given)	i	i	i	i	i	i
CCOC(=O)C1CCN(C(=O)C(C)N(c2ccc(Oc3ccccc3)cc2)S(C)(=O)=O)CC1 (stereo not given)	i	nt	i	i	i	i
COc1ccccc1CN1CCC2(CC1)CCN(C(C)=O)CC2	nt	i	nt	nt	nt	nt
CC1CCCN(c2ccc(C(=O)Nc3ccc4c(c3)OCO4)cc2[N+](=O)[O-])C1 (stereo not given)	i	i[1.84 µM]	i	21µM	?	i
O=C(/C=C/c1cccs1)Nc1nc(-c2ccccc2)cs1	i	i	i	?	6.7µM	i
CC(C)(C)c1ccc(C(=O)NC(=S)Nc2nc3c(s2)CCCC3)cc1	?	i	i	?	5.4µM	?
CCOc1ccc2nc(NC(=S)N(C)C)sc2c1	0.366µM	3.98µM	0.708µM	?	1.35µM	0.794µM
CCc1ccc(OCC(=O)NNC(=S)NC(=O)C2CC2)c(Br)c1	?	nt	i	i	9.5µM	i
Cc1ccc(N(C(=O)CCl)C(C(=O)NC2CCCCC2)c2cccnc2)cc1C (stereo not given)	i	i[1.84 µM]	i	9.2µM	i	i
COc1cccc(-c2nc(C(=O)NCCCN3CCOCC3)cc3c2[nH]c2ccccc23)c1	i	nt	i	?	i	i
Cn1c(/C(C#N)=C/c2ccc(O)cc2)nc2ccccc21	?	nt	?	?	12µM	?
O=C(Cc1ccccc1Cl)Nc1nc2ccccc2[nH]1	i	nt	i	?	i	i
COc1ccccc1C(=O)C1CCCN(C(=O)c2cn3cc(Cl)ccc3n2)C1 (stereo not given)	i	nt	i	?	13.5µM	i
COc1ccc(C)cc1NC(=O)c1cc2ccccc2o1	i	i	i	?	15µM	i
CSc1ccc(/C=N/NC(=O)c2ccc(O)cc2)cc1	?	?	?	?	4.8µM	2.5µM
NS(=O)(=O)c1ccc(NC(=O)C2Cc3ccccc3N2C(=O)c2ccccc2)cc1 (stereo not given)	nt	nt	nt	nt	i	nt
O=C(Oc1ccc(C(=S)N2CCOCC2)cc1)c1ccccc1F	i	nt	i	i	?	i
CCOC(=O)c1sc(=NC(=O)COc2ccccc2)n(C)c1C	?	?	?	?	?	3.2µM
COc1cc(/C=C/C(=O)Nc2ccc(OC)c(S(=O)(=O)N3CCOCC3)c2)ccc1OC(F)F	i	nt	nt	10.3µM	nt	nt
